Reference: PubChem BioAssay (NCI)
The panel holds about 83,000 compounds, 20% with a hit somewhere; the sample as a whole holds those more often.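 Testing used 96-well plates and a 48-hour single-concentration exposure. Example: -40 means 40% of the starting cells died.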 Activity calls are given as the source filed them. Rule for the calls: active = growth percent below 10; inactive = the rest.

Key:
Assay in all cases: NCI-60 one-dose screen, 48 h (100 = growth as untreated, 0 = no growth, -100 = all killed)
Conditions in all cases: 10 µM unless noted
[1] = system: SK-MEL-2 melanoma
[2] = system: SN12C renal
[3] = system: UO-31 renal
[4] = system: TK-10 renal
[5] = system: ACHN renal
[6] = system: CAKI-1 renal
[7] = system: A498 renal
[8] = system: CCRF-CEM leukemia
[9] = system: MOLT-4 leukemia
[10] = system: SR leukemia
[11] = system: RPMI-8226 leukemia
[12] = system: OVCAR-8 ovarian
[13] = system: OVCAR-5 ovarian
[14] = system: OVCAR-4 ovarian
[15] = system: SK-OV-3 ovarian
[16] = system: IGROV1 ovarian
[17] = system: OVCAR-3 ovarian
[18] = system: HS 578T breast
[19] = system: NCI/ADR-RES ovarian

Measured: growth

COc1cc(-c2nc(SCC(C)C)nc(Nc3cccc4ccccc34)c2C#N)cc(OC)c1OC
inactive: [1] 107% | [2] 92.6% | [3] 67.9% | [4] 128% | [5] 98.4% | [6] 68.5% | [7] 74.3% | [8] 75% | [9] 64.3% | [10] 40.7% | [11] 91.2% | [12] 92.1% | [13] 109% | [14] 87.6% | [15] 110% | [16] 106% | [17] 117% | [18] 106% | [19] 98.8%

Cn1cc(-c2nc(-c3c[nH]c4ccncc34)cs2)c2ccccc21
inactive: [1] 93.1% | [2] 77.5% | [3] 57.9% | [4] 88.3% | [5] 24.7% | [6] 19.8% | [7] 85.3% | [9] 35.7% | [12] 49.4% | [13] 71.8% | [14] 52.1% | [15] 77.3% | [16] 67.3% | [17] 85.8% | [18] 90.1% | [19] 86.4%
active: [8] 0.202% | [10] -9.5% | [11] -29%

O=C(Nc1ccc(NC(=O)c2cc(=O)[nH]c3ccccc23)cc1)Nc1cccc(C(F)(F)F)c1
inactive: [1] 92.5% | [2] 54.2% | [3] 71% | [4] 134% | [5] 95% | [7] 100% | [8] 70.2% | [9] 79.6% | [10] 61.1% | [11] 74.4% | [12] 65.2% | [13] 84.3% | [14] 74.2% | [15] 69.1% | [16] 64.9% | [17] 63.9% | [18] 50.8% | [19] 103%

Cc1ccc(-n2c(=S)[nH]c3sc4c(c3c2=O)CCC(=O)C4)cc1
active: [17] 4.02%
inactive: [1] 39.6% | [2] 40.3% | [3] 43.8% | [4] 83.5% | [5] 39.4% | [6] 28.6% | [7] 109% | [8] 20.8% | [9] 48.9% | [10] 28.5% | [11] 22.7% | [12] 50.2% | [14] 69.3% | [15] 91.6% | [16] 48.9% | [18] 34.3% | [19] 27.1%

Cc1cc2c([nH]1)CSc1cc(S(=O)(=O)c3ccccc3)c(=O)[nH]c1-2
active: [6] 6.96% [100 µM] | [17] -15.6% [100 µM]
inactive: [1] 30.5% [100 µM] | [2] 23.8% [100 µM] | [3] 35.4% [100 µM] | [4] 26.5% [100 µM] | [5] 23.5% [100 µM] | [7] 51.7% [100 µM] | [8] 19.3% [100 µM] | [9] 32.7% [100 µM] | [11] 21.3% [100 µM] | [12] 24.3% [100 µM] | [14] 43.1% [100 µM] | [15] 22% [100 µM] | [16] 42.6% [100 µM] | [18] 47.5% [100 µM] | [19] 15.7% [100 µM]

CCCCCOc1ccc(C(=O)/C(Br)=C/C(=O)O)cc1
inactive: [1] 95.2% | [2] 102% | [4] 125% | [5] 94.3% | [6] 81.1% | [7] 86.2% | [8] 80.5% | [9] 65.4% | [10] 91.9% | [11] 77.8% | [12] 114% | [13] 108% | [14] 105% | [15] 109% | [16] 85.6% | [17] 100% | [18] 102% | [19] 95%

O=C1c2c(c3c4ccc(Br)cc4oc3c3[nH]c4ccccc4c23)C(=O)N1O
active: [10] 8.52% | [11] 3.91%
inactive: [1] 20% | [2] 14.5% | [4] 121% | [5] 22.8% | [6] 29% | [7] 13.1% | [8] 11.4% | [9] 11.2% | [12] 47.6% | [13] 95.9% | [14] 66% | [15] 79.1% | [16] 25.3% | [17] 21.3% | [18] 18% | [19] 56.2%

CCCCCC(=O)OCC(=O)O[C@@H]1C[C@]2(C(C)C)O[C@@]1(C)[C@@H]1CC[C@@H](C)[C@H]1[C@@H]2OC(=O)/C=C/c1ccccc1
active: [3] -80.3% | [5] -24.2% | [6] -4.76% | [7] -88.6% | [18] -15.5%
inactive: [1] 94% | [2] 19.7% | [4] 134% | [8] 59.7% | [9] 72.1% | [10] 76.3% | [11] 66.8% | [12] 19.9% | [13] 112% | [14] 75.7% | [15] 87.9% | [16] 86.7% | [17] 52.9% | [19] 21.7%

CC(C)c1ccc(NC(=O)Nc2ccc(NC(=O)CCCC(=O)NOCc3ccccc3)cc2)cc1
inactive: [1] 87.7% | [2] 92.8% | [3] 85% | [4] 103% | [5] 87.4% | [6] 87.9% | [7] 96.4% | [8] 75.1% | [9] 71.1% | [10] 73.4% | [11] 91.1% | [12] 96.7% | [13] 89.2% | [14] 89.2% | [15] 97.4% | [16] 91.5% | [18] 85.7% | [19] 99.1%

CN1CCN(Cc2ccc(NC(=O)c3cncc(C#Cc4cnc(N)c5ccccc45)c3)cc2C(F)(F)F)CC1
active: [1] -81.6% | [2] -90.7% | [3] -89.7% | [4] -90% | [5] -100% | [6] -92.1% | [7] -87% | [8] -6.38% | [9] 2.94% | [10] 1.53% | [11] -42.8% | [12] -82.5% | [13] -83.7% | [14] -32.7% | [15] -78.5% | [16] -69.8% | [17] -87.6% | [18] -41.5% | [19] -65.7%

COc1ccc2[nH]cc(-c3nc(-c4c[nH]c5ccncc45)cs3)c2c1
active: [5] 4.58% | [6] 9.06% | [8] -7.05% | [9] -8.02% | [10] 0.735% | [11] -20% | [17] -13.2%
inactive: [1] 84.7% | [2] 71.9% | [3] 49% | [4] 71.1% | [7] 81.5% | [12] 38.6% | [13] 45.3% | [15] 86.3% | [16] 64.7% | [18] 93.2% | [19] 59.9%

C=CCn1cc(-c2nc3ccccc3s2)c2cc(-c3ccc4c5c(cccc35)C(=O)N(N)C4=O)ccc21
inactive: [1] 102% | [2] 92.1% | [3] 61.3% | [4] 152% | [5] 92% | [6] 75.1% | [7] 106% | [8] 104% | [9] 96.5% | [10] 89.7% | [11] 99.3% | [12] 102% | [13] 103% | [14] 97.8% | [15] 95.3% | [16] 69.8% | [17] 100% | [18] 103% | [19] 96.5%

CC1(c2ccccc2O)NN=C(/N=C/c2cccc([N+](=O)[O-])c2)N1C(Cc1c[nH]c2ccccc12)C(=O)O (configuration not stated)
inactive: [1] 87.8% | [2] 94.2% | [3] 70.8% | [4] 141% | [5] 91.1% | [6] 93.7% | [7] 90.9% | [8] 81.9% | [9] 92.5% | [10] 87.7% | [11] 81.3% | [12] 88.7% | [13] 106% | [14] 90.2% | [15] 61.3% | [16] 62% | [17] 95% | [18] 95.8% | [19] 97.1%

Cc1ccccc1NC(=O)c1sc2nc(C)c(C(=O)/C=C/c3ccccc3)cc2c1N
inactive: [1] 34.8% | [3] 19.7% | [4] 11.7% | [5] 33.3% | [6] 25.5% | [7] 29.3% | [9] 17.4% | [10] 24.4% | [13] 20.8% | [14] 51.3% | [15] 82% | [16] 10.3%
active: [2] 3.45% | [8] 8.43% | [11] -24.7% | [12] 6.75% | [17] -5.72% | [18] 10% | [19] 1.11%

O=C(CSc1nc(-c2ccccc2)[nH]c1S(=O)(=O)c1ccccc1)NC1CC1
inactive: [1] 102% | [2] 96.5% | [3] 89.2% | [4] 87.2% | [5] 104% | [6] 99.2% | [7] 72.9% | [8] 93.4% | [9] 93.8% | [10] 92.1% | [11] 90.1% | [12] 97.2% | [13] 109% | [14] 95% | [15] 13.4% | [16] 107% | [17] 102% | [18] 99.2% | [19] 83.1%
